From PubChem BioAssay (Tox21)
Records with an inconclusive call do not appear. A call without a number means that no potency is given here. Activity calls are given as the source filed them. The call rests on the fitted dose curve; in most records, active means well fitted activation curve with a large enough effect in the signal ratio in the repeat runs (not every such curve was filed as active); inconclusive means weak or mixed curves; inactive means flat fitted curve, though single readings scatter; the % refers to the signal ratio.

assay: p53 small molecule agonists, cell-based qHTS assay (AID 1963582); conditions: HCT-116 p53RE-bla reporter, beta-lactamase FRET ratio, 16 h; series mostly up to 66 µM
From the text: National Center for Advancing Translational Sciences [NCATS]
Division of Preclinical Innovation [DPI]
U.S. Environmental Protection Agency [EPA]
National Institutes of Environmental Health Sciences [NIEHS]
National Toxicology Program [NTP]
U.S. Food and Drug Administration [FDA]
p53, a tumor suppressor protein, is activated following cellular insult, including DNA damage and other cellular stresses. The activation of p53 regulates cell fate by inducing DNA repair, cell cycle arrest, apoptosis, or cellular senescence. The activation of p53, therefore, is a good indicator of DNA damage and other cellular stresses. […] The activation of the reporter gene under culture conditions can be detected by fluorescence intensity. This cell line was used to screen the Tox21 10K compound library in a 1536-well plate format and to identify agonists that activate the p53 signaling pathway.
Tox21 Assay Protocol Summary:
The p53RE-bla cells were dispensed at 4,000 cells/5 ul/well in 1536-well black wall/clear bottom plates using a Multidrop dispenser. After the assay plates were incubated at a 37 C/5% CO2 incubator for 5 hours, 23 nL of compounds dissolved in DMSO, positive controls or DMSO only was transferred to the assay plate by a pin tool. The plates were incubated at 37 C for 16 hours. After 1 uL of LiveBLAzerTM B/G FRET substrate was added using a Flying Reagent Dispenser, the plates were incubated at room temperature for 2 hours, and fluorescence intensity was measured by an Envision plate reader.

| SMILES | Potency | activation |
| --- | --- | --- |
| CC(C)(C)NCC(O)COc1ccccc1OCC1CCCO1 (stereo not given) | inactive | – |
| O=Cc1cccc([N+](=O)[O-])c1 | inactive | – |
| Nc1nccs1 | inactive | – |
| Cn1cc(S(C)=O)c(=O)c2ccc(F)cc21 (stereo not given) | inactive | – |
| O=C(O)c1cc(O)c(O)c(O)c1 | inactive | – |
| CC(C)(C)CC(C)(C)c1ccc(Nc2ccc(C(C)(C)CC(C)(C)C)cc2)cc1 | – | 4.39% [at 5.99 µM] (inactive) |
| CC1(C)C2=CCCC(C)(C)[C@]23CC[C@H]1C3 | inactive | – |
| Nc1ccc(NCCO)c([N+](=O)[O-])c1 | inactive | – |
| F[Si-2](F)(F)(F)(F)F | inactive | – |
| CCN(C=O)CC | inactive | – |
| O=C(NCN1CCOCC1)c1cnccn1 | inactive | – |
| Cl/C(=C\n1cncn1)c1ccc(Cl)cc1Cl | inactive | – |
| Cc1cc(N)no1 | inactive | – |
| O=C(O)/C=C/c1ccccc1 | inactive | – |
| CC1(C)[C@@H]2CC[C@@]1(C)[C@H](O)C2 | inactive | – |
| CC(=O)OC/C=C/c1ccccc1 | inactive | – |
| CNCCO | inactive | – |
| CC(C)(C)c1ccc(CCC=O)cc1 | inactive | – |
| c1ccc(CCc2ccccc2)cc1 | inactive | – |
| OCc1ccccc1O | inactive | – |

| SMILES | Potency | activation |
| --- | --- | --- |
| CCSC(=O)N(CC)CC | inactive | – |
| O=C(O)CNC(=O)c1ccccc1I | inactive | – |
| CC(C=O)c1ccccc1 (stereo not given) | inactive | – |
| C1=CCC2CC=CC2C1 (stereo not given) | inactive | – |
| Cc1cc(C)cc(OCC2CNC(=O)O2)c1 (stereo not given) | inactive | – |
| Cc1ccc(NC(=O)N(C)C)cc1NC(=O)N(C)C | inactive | – |
| CCCCCCCCCCCCC(=O)O | inactive | – |
| CCCC(=O)OCC(COC(=O)CCC)OC(=O)CCC | inactive | – |
| Cc1ccc(N)cc1[N+](=O)[O-] | inactive | – |
| O=P(O)(OCc1ccccc1)OCc1ccccc1 | inactive | – |
| CC(C)CC(=O)O | inactive | – |
| COc1ccc(C(=O)c2cccc(O)c2)c(OC)c1 | inactive | – |
| CCC(=O)OC/C=C(\C)CCC=C(C)C | inactive | – |
| O=[N+]([O-])c1ccccc1Nc1ccccc1 | inactive | – |
| Cc1cc(C)c(C(=O)O)c(C)c1 | inactive | – |
| C[C@@H](O)[C@H]1C(=O)N2C(C(=O)O)=C(SCCN=CN)C[C@H]12 | inactive | – |
| O=C(O)C[C@H](NC(=O)OCc1ccccc1)C(=O)O | inactive | – |
| CCCCC1CCC(=O)O1 (stereo not given) | inactive | – |
| CCC(C)(C)C1CCC(=O)CC1 | inactive | – |
| Cc1ccc(C(C)(C)C)cc1 | inactive | – |
